Most compounds without a hit are left out; they make up all but 21% or so of the library.
CYP2C19 inh: blocks human cytochrome P450 2C19 | CYP2C19 Supersomes, luciferin-H EGE luminescence, 30 min | inhibition, % at 5 µM | 21% of 96,000 active | AID 778;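 active means CYP2C19 inhibition above a set limit at 5 µM in the primary screen, cut at about 50% in these data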;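 further: plate controls were negative control wells for no effect and 2.5 mM tranylcypromine positive control for full effect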
Target sequence (P33261 whole entry, looked up): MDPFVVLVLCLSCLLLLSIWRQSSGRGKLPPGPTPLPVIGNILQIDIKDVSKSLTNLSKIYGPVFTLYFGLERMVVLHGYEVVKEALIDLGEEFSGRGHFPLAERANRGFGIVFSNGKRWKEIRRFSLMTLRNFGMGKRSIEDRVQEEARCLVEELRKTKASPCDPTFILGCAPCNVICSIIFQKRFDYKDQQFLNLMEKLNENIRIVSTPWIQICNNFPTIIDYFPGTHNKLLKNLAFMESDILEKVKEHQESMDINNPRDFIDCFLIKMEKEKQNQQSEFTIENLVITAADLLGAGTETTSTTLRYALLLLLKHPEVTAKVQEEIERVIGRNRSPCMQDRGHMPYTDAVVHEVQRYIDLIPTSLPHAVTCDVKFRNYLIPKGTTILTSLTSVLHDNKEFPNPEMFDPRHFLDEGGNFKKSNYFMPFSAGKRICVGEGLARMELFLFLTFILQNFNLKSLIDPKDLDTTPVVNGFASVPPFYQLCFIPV
CYP2C9 inh: blocks human cytochrome P450 2C9 | P11712 | CYP2C9 Supersomes, luciferin-H conversion, luminescence | inhibition, % at 5 µM | 20% of 96,000 active;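 active means blocking of liver enzyme CYP2C9 beyond about 50% at 5 µM, limit read from the data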
CYP2C19 activ: cytochrome P450 2C19 (human) activation. activation factor at 5 µM. recombinant CYP2C19, luciferin-H EGE luminescence; stronger effect = higher value; 0 = fully inhibited enzyme, 1 = untreated enzyme. 96,000 tested, under 10 active. AID 1025. P33261;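 active means activation factor of at least 2 at 5 µM in the primary screen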;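 further: 0 = wells with 2.5 mM tranylcypromine and 1 = vehicle-only wells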
MRP-1 activ: activators of MRP-1; viability increase, % at 10 µM; AID 799; 0.61% of 140,000 active; H69AR cells + doxorubicin, viability rescue, CellTiter-Glo;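 active means viability gain under doxorubicin at or above a set limit, the compound median plus 3 SD, cut at about 4.7% in these data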;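 further: MRP-1 overexpressing cells given doxorubicin 25 µM after compound pretreatment; 18-22 h compound pretreatment then 72 h with doxorubicin before readout; 0% = doxorubicin-only wells and 100% = vehicle-treated cells without doxorubicin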
CYP2C9 act: CYP2C9 (human) activation. 1.4% of 96,000 active. P11712. AID 1024. activation factor at 5 µM. recombinant CYP2C9, luciferin-H conversion, luminescence; stronger effect = higher value; factor 1 = untreated enzyme, 0 = blocked;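 active means activation factor of 2 or more for CYP2C9 at a 5 µM dose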;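 further: 0 = sulfaphenazole-blocked wells and 1 = vehicle-only wells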
MRP resist rev: reverses drug resistance mediated by MRP. AID 602. H69AR cells + 2 uM doxorubicin, CellTiter-Glo, 72 h. 0.04% of 85,000 active. differential viability (reversal), % at 10 µM;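 active means viability drop by adding the cancer drug above about 55%, with treated viability meeting a 40% cutoff, limit read from the data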;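 further: viability without doxorubicin minus viability with 2 µM doxorubicin for each compound; larger differential means the compound sensitizes cells more to doxorubicin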
* hit, by the source's call; . = no result shown.

SMILES	CYP2C19 inh	CYP2C9 inh	CYP2C19 activ	MRP-1 activ	CYP2C9 act	MRP resist rev
CC1(C)Cc2cccc(OCC(=O)Nc3cccnc3Cl)c2O1	97.5*	-116.4	0	-1.3	2.2*	4.4
COc1ccc(S(=O)(=O)NCCC(C)C)cc1C	85.0*	-86.7	0.2	-3.0	1.9	-9.2
COc1ccccc1NC(=O)c1ccc(NS(=O)(=O)c2ccc(F)c(Cl)c2)cc1	.	.	.	-2.2	.	.
c1cc2c(cc1C1=Nn3c(nnc3C3CCCCC3)SC1)OCO2	8.9	37.0	0.9	-3.6	0.6	-46.0
COc1ccc(C(=O)OCC(=O)c2ccccc2)cc1S(=O)(=O)N1CCOCC1	77.7*	55.7*	0.2	1.1	0.4	22.1
COc1ccc(OC)c(S(=O)(=O)Nc2ccc(Oc3ccccc3)cc2)c1	97.0*	81.6*	0	0.1	0.2	12.8
O=C(CC1S/C(=N/N=C/c2cccs2)NC1=O)Nc1ccc(Cl)c(Cl)c1 (stereo not drawn)	.	.	.	-2.3	.	.
O=C(c1c(Cl)nc2sccn12)N1CCN(c2cccc(Cl)c2)CC1	82.9*	68.6*	0.2	-0.6	0.3	-36.2
O=C(c1c(O)c2ccccc2oc1=O)C1CCCCC1	-4.9	64.9*	1	-0.2	0.4	-12.3
Cc1cc(NC(=O)COC(=O)C2CCN(S(=O)(=O)c3ccc(Cl)cc3)CC2)no1	16.4	62.5*	0.8	0.8	0.4	16.1
CCc1ccc(NC(=O)CSc2nnc(-c3cccs3)n2CC)cc1	27.7	52.5*	0.7	-0.5	0.5	21.0
O=C(CSc1nc2ccccc2[nH]1)Nc1nc(-c2ccc(Br)cc2)cs1	.	.	.	0.4	.	.
CCOC(=O)C1=C(SCC(=O)Nc2ccccc2)NC(=O)C(C#N)C12CCCCC2 (stereo not drawn)	92.7*	84.8*	0.1	-1.1	0.2	1.3
Cc1cccc(/C=N/NC(=O)C(C)Nc2cccc3ccccc23)n1 (stereo not drawn)	70.7*	8.1	0.3	-2.1	0.9	-2.6
COC(=O)CSc1n[nH]c(-c2ccncc2)n1	61.2*	64.9*	0.4	-0.4	0.4	21.3
CN(C)S(=O)(=O)c1cc(NC(=O)CSc2ncc(C(F)(F)F)cc2Cl)ccc1Cl	.	.	.	-0.8	.	.
O=C(COC(=O)C1CC(O)CN1S(=O)(=O)c1ccc(Cl)cc1)c1ccccc1Cl (stereo not drawn)	.	.	.	-0.4	.	.
CCn1nc(NC(=O)c2ccncc2)c2cc3ccc(C)cc3nc21	63.2*	60.2*	0.4	-1.0	0.4	1.6
CCOC(=O)CSc1cc(CS(=O)(=O)c2ccccc2)nc(-c2ccccc2)n1	80.8*	53.9*	0.2	-2.8	0.5	.
CN1CCN(C(=O)c2ccccc2-c2nc(-c3ccc(Cl)cc3)no2)CC1	27.1	55.6*	0.7	-1.9	0.4	3.4
CC(C)NC(=O)NC(=O)COC(=O)c1ccccc1Oc1ccccc1	45.9	46.7	0.5	-3.6	0.5	.
O=C(O)c1ccc(N2Cc3ccccc3C2)cc1O	47.5	52.6*	0.5	-1.2	0.5	.
O=C(CNc1ccc2ccccc2c1)N/N=C/c1cc2ccccc2nc1Cl	.	.	.	-2.9	.	.
COC(=O)CN(CCc1ccccc1)S(=O)(=O)c1ccc(OC)c(OC)c1	98.6*	31.6	0	-1.9	0.7	22.4
CCn1c(=O)cc(OCC(=O)NCc2ccco2)c2ccccc21	3.6	-10.3	1	-3.5	1.1	-0.4
SMILES	CYP2C19 inh	CYP2C9 inh	CYP2C19 activ	MRP-1 activ	CYP2C9 act	MRP resist rev
CCOC(=O)c1ccc(NC(=O)CSc2nc(SC)ns2)cc1	54.6*	60.0*	0.5	-2.2	0.4	32.3
COc1cc(NS(=O)(=O)c2ccc(F)cc2)c(C(=O)O)cc1OC	3.7	55.7*	1	-0.2	0.4	15.5
COc1cc(-c2nnc(SC(C)C(=O)Nc3c(C)n(C)n(-c4ccccc4)c3=O)o2)cc(OC)c1OC (stereo not drawn)	4.7	25.6	1	-0.5	0.7	-6.8
COc1cccc(NC(=O)CSc2nc(N)cc(N)n2)c1	-3.1	-8.1	1	-1.1	1.1	10.3
COc1ccc(C(=O)Nc2ccc(S(=O)(=O)NCc3ccco3)cc2)cc1OC	-3.5	-5.1	1	-2.4	1.1	.
Cc1cc(C(=O)COC(=O)C2=NNC(=O)CC2)c(C)n1-c1ccccc1	50.1*	31.7	0.5	-2.3	0.7	-0.5
CCC1CCCCN1C(=O)c1nn2cccnc2c1Cl (stereo not drawn)	11.8	-10.7	0.9	-1.2	1.1	-25.0
COc1ccc(/C=C/C(=O)NCc2cn(C)nc2C)cc1COc1ccc(Br)cc1	67.1*	60.5*	0.3	2.6	0.4	.
O=C(Cn1cccc1C(=O)c1ccccc1)NCc1ccco1	16.9	-1.0	0.8	-2.8	1	14.3

High-throughput results: PubChem, several laboratories
